Results taken from PubChem BioAssay (NCI).
This is part of a sample that, as a whole, favours compounds with a hit. Of some 83,000 tested, about 20% had one in any assay.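 The test compound was applied at a single concentration to cells in 96-well plates for 48 hours, and percent growth was recorded.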 Unmarked numbers belong to inactive results. Calls of active or inactive are those of the source. Rule for the calls: active = growth percent below 10; inactive = the rest.

tested on: KM12 colon; test: NCI-60 one-dose screen, 48 h (100 = growth as untreated, 0 = no growth, -100 = all killed); details: 10 µM unless noted

**Q.** `CCCCCC1(CCBr)C(=O)NC(=O)NC1=O` was tested. Which growth did it give?
**A.** 109%

**Q.** For `CC(=O)OC[C@]1(C)C=C2C(=O)[C@](C)(O)C3(CC3)C(C)=C2[C@H]1OC(=O)N(C)CCN(C)C(=O)OC(C)(C)C`, which growth is on record?
**A.** 13%

**Q.** `CC(C)(C)C(=O)OCOP(=O)(OCOC(=O)C(C)(C)C)C1CCCN(O)C1=O` (centres undefined) was tested. Which growth did it give?
**A.** -3.46% (active)

**Q.** For `C[C@]12CCc3nc(Nc4ccccc4F)sc3C1=CC[C@@H]1[C@@H]2CC[C@]2(C)C(=O)CC[C@@H]12`, which growth is on record?
**A.** 42.5%

**Q.** Which growth does the source give for `O=[N+]([O-])c1cc([N+](=O)[O-])c(Cl)cc1Cl` here?
**A.** -81.1% (active)

**Q.** How did the growth turn out when `NC(=O)c1c(Br)n(C2OC(CO)C(O)C2O)c2ncnc(N)c12` (centres undefined) was run?
**A.** -8.13% (active)

**Q.** How did the growth turn out when `O=[N+]([O-])/C=C\c1ccc(Cl)c(Cl)c1` was run?
**A.** 43.6%

**Q.** With `CCOC(=O)C(Cc1ccc(N(CCCl)CCCl)cc1)NC(=O)C(CC(C)C)NC(C)=O` (centres undefined) as the compound, how does the growth read?
**A.** 71.6%

**Q.** Which growth does the source give for `C[C@@H]1CCC2[C@@H](C)[C@H](OC(=O)CCC(=O)NCCNC(=O)Cc3cc(=O)oc4cc(N(C)C)ccc34)O[C@@H]3O[C@]4(C)CC[C@@H]1C23OO4` (some centres undefined) here?
**A.** 22.2%

**Q.** `ClCCN(CCCl)c1ccc(-n2cnc3c(Cl)ncnc32)cc1` was tested. Which growth did it give?
**A.** 46.3%

**Q.** With `CC(=O)O[C@H]1CC[C@]2(C)[C@H]3CC[C@]4(C)[C@@H](OC(C)=O)CC[C@H]4[C@@H]3[C@@H](C)[C@]2(O)C1` as the compound, how does the growth read?
**A.** 109%

**Q.** With `COc1cc2c(c(OC)c1OC)-c1ccc([O-])c(=O)cc1[C@@H](NC(C)=O)CC2.COc1cc2c(c(OC)c1OC)-c1ccc([O-])c(=O)cc1[C@@H](NC(C)=O)CC2.[Cu+2]` as the compound, how does the growth read?
**A.** 6.75% (active)

**Q.** `CCCCCCCC(=O)OCC(=O)[C@]1(O)Cc2c(O)c3c(c(O)c2[C@@H](OC2CC(N)C(O)C(C)O2)C1)C(=O)c1c(OC)cccc1C3=O` (some centres undefined) was tested. Which growth did it give?
**A.** -96.2% (active)

**Q.** For `CCCC(C)C1(CC)C(=O)NC(=O)N(C)C1=O` (centres undefined), which growth is on record?
**A.** 110%

**Q.** How did the growth turn out when `CC1(C)N=C(N)N=C(N)N1c1ccc(OCCCNC(=O)Nc2ccc(S(=O)(=O)F)cc2)c(Cl)c1` was run?
**A.** 22%

**Q.** How did the growth turn out when `COC(=O)[C@@H](C)C[C@H](Cc1ccccc1)NC(=O)c1csc([C@@H](C[C@H](C(C)C)N(C)C(=O)C2(NC(=O)[C@H]3CCCCN3C)CCC2)OC(C)=O)n1` was run?
**A.** 5.71% (active)

**Q.** `CNC(=O)Oc1ccc(C(C)(C)C)cc1OC(=O)NC` was tested. Which growth did it give?
**A.** 99.8%

**Q.** With `C/C(=C\c1ccn(-c2ccc(N)cc2)n1)[C@@H]1C[C@@H]2O[C@]2(C)CCC[C@H](C)[C@H](O)[C@@H](C)C(=O)C(C)(C)[C@@H](O)CC(=O)O1` as the compound, how does the growth read?
**A.** 15%

**Q.** How did the growth turn out when `Nc1ccc2c(c1)oc1ccccc12` was run?
**A.** 106%
